Consider 6 molecules from the supplement of paper PMC7411054.

Each structure is given as a SMILES string.

Common to all, as to conditions: treatment time: 24 h
The subject of test [1] is A549-ACTB-RAB5A. Put plainly: lowest phenotypically active concentration; higher = less potent. The method in brief: (§1)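 Fifteen reporter lines derived from A549, HepG2 and WPMY1 cells by gene editing, carrying BFP for segmentation plus GFP and RFP/FusionRed markers, were exposed to 0.3, 1, 3 or 9 µM for 24 h in four wells each and imaged live. Live-cell features from each well were normalised to solvent control wells. A well set counted as deviating when ≥3 of 4 wells lay beyond the 95th percentile of control Euclidean distances, and as reproducible when the median replicate Pearson correlation exceeded the 95th percentile of non-replicates. Phenotypic activity was assigned only when both criteria were met.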

Test [2] concerns A549-CANX-COX4. The description is as above. The method in brief: as §1
Test [3] deals with A549-GM130-SQSTM1. The description is as above. The method, boiled down: as §1
The test system of test [4] is A549-TP53BP1-CLTA. The test is described as above. The method, boiled down:
as §1

In test [5] the test system is A549-TUBA1B-RELA. Described as above. The method in brief:
as §1

The subject of test [6] is HepG2-TP53BP1-CLTA. The description is as above. The method, boiled down:
as §1

The subject of test [7] is A549-ACTB-RAB5A. As to the kind of experiment: phenotypically active (imaging signature differs from DMSO and reproducible) at any of 0.3-9 uM (binary (1 = active, 0 = inactive)); higher = active. The method, boiled down:
as §1

Test [8] concerns A549-CANX-COX4. The description is as above. The method in brief:
as §1

For test [9], the system named is A549-GM130-SQSTM1. The test is described as above. The method, boiled down:
as §1

Test [10] concerns A549-TP53BP1-CLTA. Described as above. The method, boiled down:
as §1

The subject of test [11] is A549-TUBA1B-RELA. Described as above. The method, boiled down: as §1
The subject of a further test is HepG2-ACTB-RAB5A. Described as above. The method, boiled down:
as §1

Another test concerns HepG2-CANX-COX4. The test is described as above. The method in brief: as §1
The next test has as its system HepG2-GM130-SQSTM1. The description is as above. The method in brief: as §1
Test [12] has as its system HepG2-TP53BP1-CLTA. The description is as above. The method, boiled down: as §1
The next test has as its system HepG2-TUBA1B-RELA. The description is as above. The method in brief: as §1
In the next test the test system is WPMY1-CANX-COX4. The description is as above. The method in brief:
as §1

For a further test, the system named is WPMY1-GM130-SQSTM1. The description is as above. The method, boiled down: as §1
A further test has as its system WPMY1-TP53BP1-CLTA. The description is as above. The method, boiled down:
as §1

Another test relates to WPMY1-TUBA1B-RELA. Described as above. The method, boiled down:
as §1

As for `O=C(Nc1ccc(-c2ccnc(Nc3ccc(N4CCOCC4)cc3)n2)cc1)[C@@H]1CCCN1`, the “lowest phenotypically active concentration” value in the test on A549-ACTB-RAB5A [1] turned out to be 3 µM; in the test with A549-CANX-COX4 [2] it was 9 µM; in the test on A549-GM130-SQSTM1 [3] it was 3 µM; with A549-TP53BP1-CLTA [4], 9 µM; in the test with A549-TUBA1B-RELA [5] it was 3 µM; in the test on HepG2-TP53BP1-CLTA [6], 9 µM. For the same molecule, the phenotypically active in the test with A549-ACTB-RAB5A [7], in the test on A549-CANX-COX4 [8], in the test on A549-GM130-SQSTM1 [9], with A549-TP53BP1-CLTA [10], in the test on A549-TUBA1B-RELA [11] and with HepG2-ACTB-RAB5A was 1 (active) throughout. For the same molecule, the phenotypically active in the test with HepG2-CANX-COX4, in the test with HepG2-GM130-SQSTM1, with HepG2-TP53BP1-CLTA [12], in the test on HepG2-TUBA1B-RELA, in the test with WPMY1-CANX-COX4 and in the test on WPMY1-GM130-SQSTM1 was 1 (active) each time. The phenotypically active with WPMY1-TP53BP1-CLTA and with WPMY1-TUBA1B-RELA was 1 (active) each time.
Regarding `Cc1c(C(=O)N2CCOc3ccc(-c4ccc(N)nc4)cc3C2)ccc(S(C)(=O)=O)c1F`, the “lowest phenotypically active concentration” value is 1 µM in the test on A549-ACTB-RAB5A [1]; 3 µM in the test with A549-CANX-COX4 [2]; 3 µM in the test with A549-GM130-SQSTM1 [3]; 3 µM in the test on A549-TP53BP1-CLTA [4]; 1 µM with A549-TUBA1B-RELA [5]; 9 µM in the test with HepG2-TP53BP1-CLTA [6]. The phenotypically active in the test on A549-ACTB-RAB5A [7], in the test with A549-CANX-COX4 [8], in the test with A549-GM130-SQSTM1 [9], in the test with A549-TP53BP1-CLTA [10], in the test on A549-TUBA1B-RELA [11] and with HepG2-ACTB-RAB5A was 1 (active) throughout. In addition, the phenotypically active with HepG2-CANX-COX4, in the test on HepG2-GM130-SQSTM1, with HepG2-TP53BP1-CLTA [12], with HepG2-TUBA1B-RELA, in the test on WPMY1-CANX-COX4 and in the test on WPMY1-GM130-SQSTM1 was 1 (active) each time. In addition, the phenotypically active in the test on WPMY1-TP53BP1-CLTA and in the test on WPMY1-TUBA1B-RELA was 1 (active) throughout.
For `C=CC(=O)Nc1cccc(Nc2nc(Nc3ccc(OCCOC)cc3)ncc2F)c1`, the “lowest phenotypically active concentration” value in the test with A549-ACTB-RAB5A [1] worked out at 3 µM; in the test with A549-CANX-COX4 [2], 3 µM; in the test with A549-GM130-SQSTM1 [3], 9 µM; with A549-TP53BP1-CLTA [4] it was 3 µM; with A549-TUBA1B-RELA [5] it was 9 µM; in the test with HepG2-TP53BP1-CLTA [6] it was 9 µM. Further, the phenotypically active in the test on A549-ACTB-RAB5A [7], in the test on A549-CANX-COX4 [8], with A549-GM130-SQSTM1 [9], with A549-TP53BP1-CLTA [10], in the test on A549-TUBA1B-RELA [11] and with HepG2-ACTB-RAB5A was 1 (active) throughout. In addition, the phenotypically active with HepG2-CANX-COX4, with HepG2-GM130-SQSTM1, in the test on HepG2-TP53BP1-CLTA [12], with HepG2-TUBA1B-RELA, in the test on WPMY1-CANX-COX4 and in the test on WPMY1-GM130-SQSTM1 was 1 (active) in each case. Also, the phenotypically active in the test with WPMY1-TP53BP1-CLTA and in the test with WPMY1-TUBA1B-RELA was 1 (active) each time.
For `Cc1c(CN2CCN(C(=O)[C@H](C)O)CC2)sc2c(N3CCOCC3)nc(-c3cnc(N)nc3)nc12`, the “lowest phenotypically active concentration” value with A549-ACTB-RAB5A [1] was at most 0.3 µM; with A549-CANX-COX4 [2], at most 0.3 µM; in the test with A549-GM130-SQSTM1 [3], at most 0.3 µM; with A549-TP53BP1-CLTA [4] it was at most 0.3 µM; with A549-TUBA1B-RELA [5] it was at most 0.3 µM; with HepG2-TP53BP1-CLTA [6], 1 µM. Moreover, the phenotypically active in the test on A549-ACTB-RAB5A [7], with A549-CANX-COX4 [8], in the test with A549-GM130-SQSTM1 [9], in the test with A549-TP53BP1-CLTA [10], in the test with A549-TUBA1B-RELA [11] and with HepG2-ACTB-RAB5A was 1 (active) each time. For the same molecule, the phenotypically active in the test with HepG2-CANX-COX4, with HepG2-GM130-SQSTM1, with HepG2-TP53BP1-CLTA [12], with HepG2-TUBA1B-RELA, with WPMY1-CANX-COX4 and in the test on WPMY1-GM130-SQSTM1 was 1 (active) throughout. The phenotypically active in the test with WPMY1-TP53BP1-CLTA and in the test with WPMY1-TUBA1B-RELA was 1 (active) throughout.
For `CC(C)(C)Nc1nc(Nc2ccc(C(N)=O)cc2)cc(N)c1C#N`, the “lowest phenotypically active concentration” value in the test on A549-ACTB-RAB5A [1], in the test on A549-CANX-COX4 [2], in the test with A549-GM130-SQSTM1 [3], in the test on A549-TP53BP1-CLTA [4], with A549-TUBA1B-RELA [5] and in the test on HepG2-TP53BP1-CLTA [6] was 3 µM in each case. The phenotypically active in the test on A549-ACTB-RAB5A [7], in the test with A549-CANX-COX4 [8], in the test with A549-GM130-SQSTM1 [9], in the test on A549-TP53BP1-CLTA [10], in the test with A549-TUBA1B-RELA [11] and with HepG2-ACTB-RAB5A was 1 (active) throughout. The phenotypically active in the test on HepG2-CANX-COX4, with HepG2-GM130-SQSTM1, with HepG2-TP53BP1-CLTA [12], with HepG2-TUBA1B-RELA, with WPMY1-CANX-COX4 and with WPMY1-GM130-SQSTM1 was 1 (active) in each case. The phenotypically active with WPMY1-TP53BP1-CLTA and in the test on WPMY1-TUBA1B-RELA was 1 (active) each time.
As to `Cc1cc(Nc2ncc3c(n2)N(C)C(=O)N(c2cc(NC(=O)c4cccc(C(F)(F)F)c4)ccc2C)C3)n(C)n1` [Pluripotin], the “lowest phenotypically active concentration” value in the test with A549-ACTB-RAB5A [1], in the test with A549-CANX-COX4 [2], with A549-GM130-SQSTM1 [3], with A549-TP53BP1-CLTA [4], in the test with A549-TUBA1B-RELA [5] and with HepG2-TP53BP1-CLTA [6] was at most 0.3 µM each time. In addition, the phenotypically active in the test on A549-ACTB-RAB5A [7], in the test on A549-CANX-COX4 [8], in the test on A549-GM130-SQSTM1 [9], in the test on A549-TP53BP1-CLTA [10], in the test with A549-TUBA1B-RELA [11] and in the test on HepG2-ACTB-RAB5A was 1 (active) throughout. In addition, the phenotypically active with HepG2-CANX-COX4, in the test with HepG2-GM130-SQSTM1, in the test on HepG2-TP53BP1-CLTA [12], in the test with HepG2-TUBA1B-RELA, in the test on WPMY1-CANX-COX4 and in the test on WPMY1-GM130-SQSTM1 was 1 (active) in each case. In addition, the phenotypically active in the test with WPMY1-TP53BP1-CLTA and in the test with WPMY1-TUBA1B-RELA was 1 (active) in each case.
